The record followed here is PubChem BioAssay (NCATS).

The nature of assay [1]: P-glycoprotein substrates identified in KB-3-1 adenocarcinoma cell line, qHTS therapeutic library screen (AID 1346986). Note: nearly all actives have a fitted effect of over 60% in size. An outline of the steps: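 Compounds were tested in dose-response against KB-3-1 and KB-8-5-11 cells at 37 degree C for 72 h, and viability was measured by luminescence. AC50 values came from curve fitting with class-based activity calls.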
A short description of assay [2]: P-glycoprotein substrates identified in KB-8-5-11 adenocarcinoma cell line, qHTS therapeutic library screen (AID 1346987). Note: nearly all actives have a fitted effect of over 65% in size. In a few lines: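 KB-8-5-11: colchicine-selected sub-line of KB-3-1 over-expressing P-gp; assay medium lacked colchicine. 72 h drug exposure at 37 degree C, CellTiter-Glo.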
Assay [3] can be described thus: Primary qHTS for inhibitors of nuclear receptor binding SET domain protein 2 (NSD2) in an RCH-ACV wild type WT cells (2C) (AID 1645877). Note: nearly all actives have a fitted effect of over 70% in size. Note: potency is the fitted concentration of half-maximal effect.
In assay [4] the test system is KB-3-1. Kind of assay: Cytotoxic Profiling of Annotated Libraries Using Quantitative High-Throughput Screening (AID 1296008). For max response: % is set by controls: 0 for no effect and ±100 for the full control effect. Note: nearly all actives have a fitted effect of over 60% in size. Particulars: Five cell lines viability, CellTiter-Glo ATP luminescence, 48-72 h; max response: hits give low values. An outline of the steps: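 Cells exposed to compounds for 48 or 72 hr at 37 degrees Celsius. Viability read as ATP-coupled luminescence with CellTiter-Glo after 10 min at room temperature.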

Assay [5] concerns CRL-7250. Kind of assay: qHTS assay to identify novel small-molecules to repurpose for Merkel cell carcinoma treatment (AID 1296009). Note: nearly all actives have a fitted effect of over 60% in size. Particulars: MCC and control cell lines, CellTiter-Glo viability, 72 h; series mostly up to 92 µM. In a few lines:
(§1)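 Cells were incubated with compound for 72 hr at 37 degree celsius before CellTiter-Glo addition. Luminescence was normalized with no-cell wells as full cytotoxicity and DMSO as baseline.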

In assay [6] the test system is HeLa. Kind of assay: Primary qHTS to identify gynecologic anti-cancer compounds using libraries of approved drugs and bioactive compounds (AID 1345084). Note: % is set by controls: 0 for no effect and ±100 for the full control effect; nearly all actives have a fitted effect of over 55% in size. Particulars: Gynecologic cancer cell panel viability, ATPlite luminescence, 48 h; series mostly up to 57.5 µM. In a few lines:
(§2)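 Luminescence from the ATPlite ATP-monitoring reagent indicates viable cell number; lower signal means cytotoxicity. Cells received compound 16 h after seeding and were exposed for 48 h across five concentrations.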

Assay [7] relates to JEG-3. Described as above. Particulars: Gynecologic cancer cell panel viability, ATPlite luminescence, 48 h; series mostly up to 57.5 µM. An outline of the steps: as §2
Assay [8] has as its system SKOV3. The assay is described as above. Particulars: Gynecologic cancer cell panel viability, ATPlite luminescence, 48 h; series mostly up to 57.5 µM. In a few lines:
as §2

Assay [9] deals with Zika virus NS2B-NS3 protease (unlinked complex). Kind of assay: Primary screen GU Rhodamine qHTS for Zika virus inhibitors: Unlinked NS2B-NS3 protease assay (AID 1347159). In a few lines: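 Compounds, tested up to 114 microM, were incubated for 15 minutes with 25 nM unlinked NS2B-NS3 protease at pH 8.0. Cleavage of 1.5 microM Rhodamine110 substrate was then followed by fluorescence for 15 minutes.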

In assay [10] the target is Cytochrome P450 2D6 (Homo sapiens) (UniProt P10635). Kind of assay: Cytochrome P450 family 2 subfamily D member 6 (CYP2D6) small molecule antagonists: luciferase biochemical (cell-free) qHTS assay (AID 1645840; active = well fitted curve in the direction sought with a large enough effect in the repeat runs; an effect the other way counts as inactive or inconclusive; note: % is set by controls: 0 for no effect and ±100 for the full control effect; nearly all actives have a fitted effect of over 55% in size). In a few lines:
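P450-Glo luminescent screen: recombinant CYP2D6 enzyme–proluciferin substrate mix preincubated with compound 10 min at room temperature, then NADPH regeneration added for 1 h at room temperature. Detection reagent added for 20 min; luciferin light read as relative luminescence units.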

Assay [11] concerns HACAT. Kind of assay: qHTS assay to identify novel small-molecules to repurpose for Merkel cell carcinoma treatment (AID 1296009). Note: nearly all actives have a fitted effect of over 60% in size. Particulars: MCC and control cell lines, CellTiter-Glo viability, 72 h; at 44.8 µM (top of the series) unless noted. An outline of the steps:
as §1

The subject of assay [12] is CAOV3. In words: Primary qHTS to identify gynecologic anti-cancer compounds using libraries of approved drugs and bioactive compounds (AID 1345084). Note: % is set by controls: 0 for no effect and ±100 for the full control effect; nearly all actives have a fitted effect of over 55% in size. Particulars: Gynecologic cancer cell panel viability, ATPlite luminescence, 48 h; series mostly up to 57.5 µM. In a few lines:
as §2

Assay [13] can be described thus: Primary redox qHTS assay for identification of artifact compounds. (AID 1845223).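 Note: 0% = DMSO and 100% = reference compound.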 In a few lines: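 Amplex Red (25 uM) and HRP (250 mU/mL) in HBSS, with compounds for 15 min, then 250 uM DTT for 30 min, room temperature, dark. Fluorescence 525/598 nm read; normalized to DMSO and 10 uM DA3003; Hill fit.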

Results filed as inconclusive are left out. Unmarked numbers belong to inactive results. Active and inactive are the calls of the source. Unless noted, calls come from the whole dose curve; as a rule, active = well fitted curve in the direction sought with a large enough effect; inconclusive = small, poorly fitted or top-dose-only effect, or another doubt; inactive = no such curve, though single readings can be large; an effect the other way counts as inactive or inconclusive.

Chain of Cytochrome P450 2D6 (Homo sapiens) (P10635 whole entry, looked up): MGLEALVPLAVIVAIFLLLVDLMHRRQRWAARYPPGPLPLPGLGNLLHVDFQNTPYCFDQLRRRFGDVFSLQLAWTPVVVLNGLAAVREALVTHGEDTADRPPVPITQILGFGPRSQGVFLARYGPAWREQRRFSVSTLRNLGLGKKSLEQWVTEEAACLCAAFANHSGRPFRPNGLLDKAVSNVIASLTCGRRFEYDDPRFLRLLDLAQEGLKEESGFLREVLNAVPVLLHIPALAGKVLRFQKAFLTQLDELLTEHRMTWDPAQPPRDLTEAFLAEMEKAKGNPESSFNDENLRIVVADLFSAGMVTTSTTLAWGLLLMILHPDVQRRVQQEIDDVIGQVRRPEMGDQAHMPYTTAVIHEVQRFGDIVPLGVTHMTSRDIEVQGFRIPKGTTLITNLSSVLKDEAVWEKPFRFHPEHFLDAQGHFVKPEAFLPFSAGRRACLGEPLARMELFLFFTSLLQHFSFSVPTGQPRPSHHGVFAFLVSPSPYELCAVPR

On to `CS[C@]1(CO)C(=O)N2[C@H]3C(=CC=C[C@@H]3O)C[C@@]2(SC)C(=O)N1C`, for which the Potency entry in assay [1], in [2], in assay [3], in [5], in assay [6] and in [7] was “inactive” each time. The Potency entry in [8] was “inactive”. In addition, the result in assay [4] was inactive.

In the case of `Cc1c(N2C(=O)[C@@H]3[C@H](O)CCN3C2=O)ccc(C#N)c1Cl`, the Potency result in assay [2], in [9], in [10], in assay [12], in [6] and in [7] was “inactive” each time. Besides, the max response in assay [4] is -9.81%. For the same molecule, in [11], the molecule was classed as inactive.

In the case of `C/C=C1/CN2CC[C@]34C(=Nc5ccc(OC)cc53)C2C[C@@H]1C4(CO)C(=O)OC` (some centres undefined), the Potency entry in assay [2], in assay [9], in assay [3], in assay [13], in assay [12] and in assay [6] was “inactive” in each case. The Potency result in [7] and in assay [8] was “inactive” each time. Further, in [4], the max response is 0.853%. In addition, the outcome in assay [11] was inactive.

For the molecule `C=CC(C)(C)c1[nH]c2c(CC=C(C)C)cc(CC=C(C)C)cc2c1C[C@@H]1NC(=O)[C@H](C)NC1=O`, the Potency result in assay [1], in [2], in assay [9], in assay [3], in assay [13] and in assay [12] was “inactive” throughout. For the same molecule, the Potency result in assay [6], in assay [7] and in assay [8] was “inactive” throughout. Further, the outcome in assay [4] was inactive.

Consider `CN1CCc2cc3c(cc2C1C1OC(=O)c2c1ccc1c2OCO1)OCO3` (centres undefined), for which the Potency entry in [2], in [9], in assay [13], in assay [12], in assay [6] and in [7] was “inactive” throughout. In addition, the Potency entry in assay [8] is “inactive”. Besides, in [4], the max response was -4.22%.

Regarding `C=C1[C@@]23C(=O)O[C@H](C)[C@]24O[C@@]2(C(=C)[C@]5(C=CC(=O)OC5(C)C)CC[C@]32C)[C@H](O)[C@@]1(C)OC4=O`, the Potency entry in assay [2], in [3], in [12], in assay [6], in [7] and in assay [8] was “inactive” in each case. Also, the max response in assay [4] was -4.55%. Besides, the outcome in [11] is “inactive [at 17.4 µM]”.

Take `COc1cc(O)c2c(c1)/C=C/C[C@@H](O)[C@@H](O)C(=O)CCC[C@H](C)OC2=O`: the Potency result in assay [2], in assay [9], in assay [13], in assay [12], in assay [6] and in assay [7] was “inactive” each time. In addition, the Potency result in assay [8] was “inactive”. The max response in [4] was 5.8%.

As to `Cc1cccc(NC(=O)N[C@H]2CN(C)c3ccccc3C(c3ccccc3)=N2)c1`, the Potency result in assay [9], in assay [13], in [12], in assay [6], in assay [7] and in [8] was “inactive” each time. Further, the Potency in [3] was 14.5 µM (active). The max response in [4] is 6.39%. In assay [11], the call was inactive.
